Compound activity as filed in PubChem BioAssay.
MmCpn inh = blocks the Methanococcus maripaludis chaperonin Mm-Cpn. purified Mm-Cpn ATPase, ADP Transcreener TR-FRET. Potency, µM (highest dose often 76.9 µM), usual class: inhibitors. 0.031% of 330,000 active; further: nearly all actives have a fitted effect of over 80% in size
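Compound-treated chaperonin, 25 nM final, turns over 10 uM ATP at 37°C for 30 min following a 10 min preincubation; ADP generated competes with ADP-d2 for Eu-cryptate antibody, lowering FRET.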
Sfp inh = inhibitors of Bacillus subtilis Sfp phosphopantetheinyl transferase. Biochemical Sfp PPTase activity, qHTS. 3.5% of 310,000 active. Q9F4F7. Potency, µM, actives largely listed as inhibitors. AID 1490;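 further: the enzyme is Sfp with the accession as filed and its product quenches rhodamine fluorescence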
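Reaction rates are the 30-min fluorescence difference (ex 525, em 598 nm) in wells containing 15 nM Sfp, 5 uM rhodamine-CoA and 12.5 uM BHQ-2-YbbR at pH 7.6 with 10 mM MgCl2.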
PLK1 PBD inh = blocks phosphopeptide binding to human PLK1 polo-box domain | Plk1 PBD binding of FITC phosphopeptide, fluorescence polarization | Potency, µM, hits mostly inhibitors | P53350 | 2.8% of 360,000 active; further: series mostly up to about 57 µM; nearly all actives have a fitted effect of over 65% in size
Target sequence (P53350 whole entry, looked up, the tested form may be a part): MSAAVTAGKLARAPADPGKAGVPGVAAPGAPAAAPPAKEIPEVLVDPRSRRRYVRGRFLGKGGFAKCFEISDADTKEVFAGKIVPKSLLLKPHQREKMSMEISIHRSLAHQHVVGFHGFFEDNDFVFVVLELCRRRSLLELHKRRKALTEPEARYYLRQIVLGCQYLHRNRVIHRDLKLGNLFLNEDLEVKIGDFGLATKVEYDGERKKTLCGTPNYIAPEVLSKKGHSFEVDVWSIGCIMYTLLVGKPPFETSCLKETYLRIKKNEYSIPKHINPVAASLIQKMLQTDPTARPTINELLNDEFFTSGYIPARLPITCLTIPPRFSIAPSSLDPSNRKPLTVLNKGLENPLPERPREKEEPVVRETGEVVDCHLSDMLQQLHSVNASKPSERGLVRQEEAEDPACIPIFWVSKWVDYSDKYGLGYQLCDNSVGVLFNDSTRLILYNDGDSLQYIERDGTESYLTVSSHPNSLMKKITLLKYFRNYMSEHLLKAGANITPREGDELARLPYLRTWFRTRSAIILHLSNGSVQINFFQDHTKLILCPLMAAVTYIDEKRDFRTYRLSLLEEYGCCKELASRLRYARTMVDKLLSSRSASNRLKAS
CCT modulator = changes cytosolic chaperonin activity. AID 651819. purified chaperonin ATPase assay, HTRF ADP detection, 30 min. activity change, % (no concentration beside the values), hits read low. 0.3% of 360,000 active; in the data active means activity change below about -30%
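Nucleotide hydrolysis assay: TRiC at 20–40 nM final (set by batch activity) with 10 uM ATP, 30 min at 37 °C, in presence of 76 uM compound. Detection by competitive ADP HTRF, 30 min ambient.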
G9a block = inhibitors of human histone lysine methyltransferase G9a | G9a H3K9 monomethylation, AlphaScreen, 2 h | Potency, µM (series often up to 102 µM), most hits filed as inhibitors | 8.8% of 350,000 active; further: nearly all actives have a fitted effect of over 75% in size
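AlphaScreen detection with an anti-monomethyl H3K9 antibody quantified product after a 2 h room-temperature reaction containing 500 nM biotinylated H3K9 peptide, 20 µM SAM and 20 nM enzyme, which had been preincubated 15 min with compound.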
VDR inhibitor = inhibitors of human vitamin D receptor | P11473 | VDR-SRC2-3 peptide fluorescence polarization, 2 h | Potency, µM, actives largely listed as inhibitors | 0.93% of 400,000 active
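Fluorescence polarization assay of small-molecule disruption of VDR binding to coregulator peptide SRC2-3. Compounds and controls pin-transferred, then read after 2 h incubation at ambient room temperature.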
Of the large screens only hits and unclear results are named; the others gave an inactive call. Only some compounds are listed: those with a hit (about 10% of all), similar ones and a draw of the others. Unless noted, the call rests on the fitted dose curve; in most records, active means well fitted curve in the direction sought with a large enough effect; inconclusive means small, poorly fitted or top-dose-only effect, or another doubt; inactive means no such curve, though single readings can be large; an effect the other way counts as inactive or inconclusive.

CCN(CC)CCNC(=O)c1cc(Nc2ccc(OC)c(OC)c2)nc2ccccc12	G9a block 71µM
Cn1ccc2cc(S(=O)(=O)N3CCN(C(=O)Nc4cccc(F)c4)CC3)ccc21	none (no result: MmCpn inh, Sfp inh, PLK1 PBD inh, CCT modulator)
CCCN1C(=O)SC(CC(=O)Nc2ccccc2)C1=O (stereo unspecified)	none
CN(C)CCCN=c1cc(-c2ccccc2)oc2ccc(Cl)cc12	G9a block 56µM
Cc1ccc2[nH]c(=O)c(C(c3nnnn3Cc3ccccc3)N3CCc4ccccc43)cc2c1 (stereo unspecified)	MmCpn inh inconclusive, Sfp inh 20µM, G9a block 28µM
COc1ccc(-n2c(N)c(C(=O)NCc3ccco3)c3nc4ccccc4nc32)cc1	Sfp inh 25µM
COc1ccc(-c2nn(CC(=O)NCc3ccccc3)c3c2cnc2ccc(F)cc23)cc1	none (no result: MmCpn inh, Sfp inh, PLK1 PBD inh, CCT modulator)
CCCN1C(=O)/C(=C\c2nc3ccccc3c(=O)[nH]2)c2ccccc21	Sfp inh inconclusive, G9a block 31.6µM
CCSc1nc(N2CCOCC2)c2c(c1C#N)CC(C)(C)N(C)C2	none
COc1ccccc1NC(=O)C1CCN(C(=O)c2sc3nc[nH]c(=O)c3c2C)CC1	none (no result: MmCpn inh, Sfp inh, PLK1 PBD inh, CCT modulator)
CC(C)NC(=O)CC(c1ccccc1)c1cc(Br)ccc1O (stereo unspecified)	Sfp inh 100µM, G9a block inconclusive
COc1cc(NC(=O)CSc2nc(C)c(C)c(C)n2)c(C)cc1[N+](=O)[O-]	G9a block 50.1µM
Cc1ccccc1-n1nc(CO)c(C(=O)NCCc2ccccc2)n1	none (no result: MmCpn inh, Sfp inh, PLK1 PBD inh, CCT modulator)
CC1CN(C(=S)NC(=O)c2ccc(Cl)cc2)CC(C)O1 (stereo unspecified)	G9a block 44.7µM
Nc1ccc(C2=Nc3cccc4cccc(c34)N2)cc1	G9a block inconclusive
COC(=O)c1cccc(Cn2nc(C)c([N+](=O)[O-])c2C)c1	PLK1 PBD inh 21.2µM
CCOc1ccc(-n2nc(CO)c(C(=O)NCCCc3ccccc3)n2)cc1	none (no result: MmCpn inh, Sfp inh, PLK1 PBD inh, CCT modulator)
COc1ccc(NC(=O)CSc2nc(O)cc(=O)[nH]2)c(OC)c1	PLK1 PBD inh 24µM, VDR inhibitor inconclusive
CC(C)CN=c1cc(-c2ccccc2)oc2ccc(Cl)cc12	none
O=C(Nc1nc2c(s1)COc1ccccc1-2)c1cccs1	G9a block 45µM
Cc1ccc(N2CCN(c3ccc(NC(=O)CCC(=O)O)cc3)CC2)cc1	G9a block inconclusive
Cc1cccn2c(=O)c3cc(C#N)c(=O)n(-c4nnc(SCc5ccccc5F)s4)c3nc12	none (no result: MmCpn inh, Sfp inh, PLK1 PBD inh, CCT modulator)
Cc1cc(C(=O)COC(=O)c2ccc(CO)cc2)c(C)n1CC1COc2ccccc2O1 (stereo unspecified)	G9a block 3.98µM
CCOC(=O)CCCc1sc(N)nc1-c1[nH]c(=O)[nH]c1C	Sfp inh 22.4µM, PLK1 PBD inh inconclusive, G9a block 4.47µM
Clc1ccc(-c2csc(N3CCSCC3)n2)cc1	PLK1 PBD inh 23.8µM
Cc1cc(C)n2nc(SCC(=O)Nc3cc(Cl)ccc3C)nc2n1	none (no result: MmCpn inh, Sfp inh, PLK1 PBD inh, CCT modulator)
CN1C/C(=C/c2ccc(B(O)O)cc2)C(=O)/C(=C/c2ccc(B(O)O)cc2)C1	Sfp inh inconclusive, VDR inhibitor 4.47µM (no result: MmCpn inh, PLK1 PBD inh, CCT modulator, G9a block)
COc1ccc(N2CCN(CCCNC(=O)C(=O)c3c[nH]c4ccccc34)CC2)cc1	G9a block 40µM
Cc1nc(SCC(=O)NC(=O)NC2CCCCC2)nc(C)c1C	Sfp inh 50.1µM, G9a block 14.1µM
O=C(CSc1nc(Cc2ccccc2)nc2ccccc12)c1ccc2c(c1)OCCO2	G9a block inconclusive
Cn1c(=O)c([N+](=O)[O-])c(Cl)c2ccccc21	PLK1 PBD inh inconclusive, VDR inhibitor 17.8µM
Cc1cccc(Oc2ccccc2NC(=O)CSCC(=O)Nc2cc(C)on2)c1	G9a block 10µM (no result: Sfp inh)
CCCOC(=O)CSc1nnc(-c2ccccc2)o1	none (no result: MmCpn inh, Sfp inh, PLK1 PBD inh, CCT modulator)
Cc1cccc(N/N=C/c2ccncc2)c1	G9a block 50.1µM
N=C1C(c2ccccc2)=C(O)CN1c1cccc(S(=O)(=O)N2CCOCC2)c1	PLK1 PBD inh 16.8µM, VDR inhibitor inconclusive
Cc1ccccc1C(=O)Nc1scc(-c2ccc(Br)cc2)c1C(=O)O	PLK1 PBD inh 21µM (no result: MmCpn inh, Sfp inh, G9a block)
Cc1cccc(C(=O)N2CCc3cc(CNC(=O)c4ccnn4C)ccc32)c1	none (no result: MmCpn inh, Sfp inh, PLK1 PBD inh, CCT modulator)
CC1(C)CC(=O)c2cc(C(=O)Nc3ccccc3Cl)c(=O)n(-c3ccc(Cl)cc3)c2C1	none (no result: MmCpn inh, Sfp inh, PLK1 PBD inh, CCT modulator)
Cc1ccc(NC(=O)COc2cccc(/C=C3\SC(=S)N(CCC(=O)O)C3=O)c2)cc1Cl	PLK1 PBD inh 19µM, VDR inhibitor inconclusive
C=C(C)CN(CC)C(=O)CSc1ccc(S(=O)(=O)N2CCN(Cc3ccccc3)CC2)cn1	none (no result: Sfp inh)
O=C(N/N=C/c1coc2ccccc2c1=O)c1cc(Br)c(O)c(Br)c1	PLK1 PBD inh inconclusive, G9a block 50µM, VDR inhibitor inconclusive
COc1ccc(C[C@H]2CN3C(=NC[C@@H]3Cc3ccc(O)cc3)N2CCNC(=O)c2ccc(C)c(Br)c2)cc1	G9a block inconclusive (no result: MmCpn inh)
CCOc1ccc(CCNC(=O)c2cc(C)nc3c2c(C)nn3-c2cccc(F)c2)cc1	none (no result: MmCpn inh, Sfp inh, PLK1 PBD inh, CCT modulator)
COc1cc(C2/C(=C(\O)c3ccc4c(c3)OCCO4)C(=O)C(=O)N2Cc2ccccc2)ccc1O (stereo unspecified)	none (no result: G9a block)
O=C(CNC(=O)c1ccccc1)OCCOc1cccc(Cl)c1	none (no result: Sfp inh)
O=C1c2ccccc2C(=O)N1Cc1ccc2c(c1)OCO2	none
CCOc1ccc(NCc2cccn2-c2nnc(N3CCC(C(=O)NCCCN4CCCCC4CC)CC3)s2)cc1 (stereo unspecified)	G9a block 50µM
CSc1ccc(/C=C/C(=O)N2CCCN(C)CC2)cc1	PLK1 PBD inh inconclusive, G9a block 22.4µM
CCN(CC)S(=O)(=O)c1cccc(-c2n[nH]c(=S)n2/N=C/c2ccc(OC)cc2)c1	Sfp inh 79.4µM, G9a block inconclusive
COc1cc(OC)cc(C(=O)NCc2ccc3c(c2)cc(C)n3C)c1	MmCpn inh inconclusive, G9a block 40µM
C=CCc1ccccc1OCc1nc2ccccc2n1CC	none (no result: MmCpn inh, Sfp inh, PLK1 PBD inh, CCT modulator)
Cc1cc(C)c2oc(C(=O)Nc3c(C)n(C)n(-c4ccccc4)c3=O)cc(=O)c2c1	none (no result: MmCpn inh, Sfp inh, PLK1 PBD inh, CCT modulator)
CCOC(=O)/C=C1\SCC(=O)N1CC(=O)NC(C)C	G9a block 3.5µM
CCCCNC(=O)CSc1ccc(S(=O)(=O)N2CCOCC2)cn1	none (no result: Sfp inh)
O=C(Cc1ccc(F)cc1)NC1CC(=O)N(c2ccccc2)C1 (stereo unspecified)	none (no result: MmCpn inh, Sfp inh, PLK1 PBD inh, CCT modulator)
O=C(N/N=C/c1coc2ccccc2c1=O)c1ccncc1	none
COc1ccccc1CCNC(=O)Cc1c(C)c2ccc(O)cc2oc1=O	none (no result: MmCpn inh, Sfp inh, PLK1 PBD inh, CCT modulator)
